Each structure is given as a SMILES string. Unmarked numbers belong to inactive results. Activity calls are given as the source filed them. Cut-off read from the data, not from the text of the source: active = inhibition above about 30%; inactive = the rest.

This assay has as its system transactivating tegument protein VP16 (Human herpesvirus 1), Gal4-VP16 luciferase reporter. Briefly: repression of VP16-driven luciferase reporter – cell-based, luminescence, high throughput, counter-screen for SRC3 inhibitor project (AID 588794). To be noted: mammalian cells, at 3.6 µM, active compounds read high.
For orientation: inhibition means the change of the read-out against control, counted positive when it falls. As for `CC(=O)N1CCc2cc(S(=O)(=O)NCCC(=O)NCCc3ccc(Cl)cc3)ccc21`, the inhibition is 1.52%. `Cc1nc(Nc2nc(CSc3nc4ccccc4[nH]3)cc(=O)[nH]2)nc2ccccc12`: the inhibition is 3.35%. To `O=C(O)c1cc(NS(=O)(=O)c2ccc(N3CCOCC3)c([N+](=O)[O-])c2)cc(C(=O)O)c1` belongs -5.01%. `O=C(Cn1cnc([N+](=O)[O-])n1)N/N=C/c1cc(Cl)ccc1O`: the inhibition is 27.4%.

In the case of `CCCc1nn(C)c(C(=O)Nc2cccc(Cl)c2)c1Cl`, the inhibition is 0.8%. To `CCCCNC1C(CC)C(CCC)C(C#N)(C#N)C1(C#N)C#N` (stereo not given) belongs 20%; to `Cc1ccc(S(=O)(=O)N2CCOCC2)cc1C(=O)Nc1cc(S(=O)(=O)N2CCCCC2)ccc1O`, -4.27%. For `CC1=C(NCCc2ccccc2)CCC1=O`, the inhibition was -7.31%. To `Cc1cccc(NC(=O)c2cnn(C)c2)c1C` belongs -8.45%; to `O=C(NCCc1ccccn1)C(F)(F)C(F)(F)C(F)(F)C(F)(F)C(F)(F)C(F)(F)C(F)(F)C(F)F`, -4.16%; to `CCN(CC(=O)Nc1ccccc1C(F)(F)F)C(=O)c1ccc(N2C(=O)CCC2=O)cc1`, 2.68%. To `Cc1ccc(-n2c(Cl)c(Cl)nc(Cl)c2=O)cc1` belongs 17.9%; to `COc1ccc2[nH]c(C(=O)N/N=C/c3ccc(O)cc3O)cc2c1`, 45.9% (active); to `CC(C)(C)OC(=O)NCc1ccc(CNC(=O)c2[nH]cnc2C(=O)NC2CCN(C(=O)OC(C)(C)C)CC2)cc1`, -0.72%. In the case of `Cc1cc(C=C2C(=O)c3ccccc3C2=O)c(C)n1-c1ccccc1`, the inhibition is 43.2% (active).

Regarding `CC1CC(C)CN(c2nc(NCc3ccco3)nc(N)c2[N+](=O)[O-])C1` (stereo not given), the inhibition was 9.4%. As for `CC(=O)N1CCCc2cc(S(=O)(=O)N3CCCC(C(=O)NCc4ccc(Cl)cc4)C3)ccc21` (stereo not given), the figure is 9.17%. For the compound `NC(=O)c1sc2nc3c(c(-c4ccco4)c2c1N)CCCC3`, the inhibition is 32.4% (active). In the case of `C=CCc1cccc(/C=N/NC(=O)C[n+]2ccccc2)c1O`, the inhibition was 12.3%. Take `CC(C)c1nc(Cl)c(C#N)c2c1CCCC2`: the inhibition is 37% (active). To `CC(C)(C)c1cc(C(=O)N/N=C/c2ccccc2O)n(-c2ccccc2)n1` belongs 40.6% (active); to `O=C(COc1ccccc1[N+](=O)[O-])Nc1ccc(N2CCN(C(=O)c3cccs3)CC2)cc1`, 7.15%. On to `OCCNCCOc1ccc(Cl)c(Cl)c1`, for which the inhibition was 2.08%.

On to `COc1ccc(CCN2C(=O)C(Oc3ccccc3C)C2c2ccc3c(c2)OCO3)cc1` (stereo not given), for which the inhibition is 8.58%. Turning to `CC(C)(C)c1csc(Sc2ccc([N+](=O)[O-])cn2)n1`, the inhibition is -8.39%. Regarding `COc1ccc(Cl)cc1NC(=O)CN(C)CC(=O)Nc1c(C)n(C)n(-c2ccccc2)c1=O`, the inhibition is 4.85%. To `COc1cccc(/C=N/Nc2nc3ccccc3n3cnnc23)c1O` belongs 1.79%.

With `CC12CN3CC(C)(CN(C1)C3c1ccccc1F)C2` (stereo not given), the inhibition is 4.18%. As for `CCOc1cc(N2CCOCC2)c(OCC)cc1NC(=O)c1cc(-c2ccco2)nc2ccccc12`, the figure is 8.51%; as for `COc1ccc(-c2nc3c(c(SCC(=O)N4CCOCC4)n2)Cc2c(CO)cnc(C)c2O3)cc1`, -10.4%.

For the compound `Cc1ccc(NC(=O)C2c3ccccc3-c3ccccc32)cc1`, the inhibition was 6.56%. As for `Cc1cc[n+](C(C)C(=O)c2ccc(-c3ccccc3)cc2)cc1` (stereo not given), the figure is 32% (active); as for `N#CCc1ccc(NC(=O)c2ccc(S(=O)(=O)N3CCOCC3)cc2)cc1`, -6.42%. For the compound `CC(C(=O)N1c2ccccc2Sc2ccccc21)n1nnc(-c2cccs2)n1` (stereo not given), the inhibition is 6.84%. To `COC(=O)Cc1[nH]n(-c2nc3ccccc3s2)c(=O)c1C(C)=Nc1ccc(C)cc1` belongs 87.1% (active); to `CCOC(=O)CN(C(=O)COc1nc(C)cc(C)c1C#N)c1ccc(Cl)cc1`, 1.1%. For the compound `Cc1nc2c(-c3ccc(F)cc3)cnn2c(N)c1-c1ccc(F)cc1`, the inhibition was 9.51%. For `Cc1cccc(Nc2nc(-c3c(C)nc4ccccn34)cs2)c1`, the inhibition was 24.4%. To `CC(=O)c1cc(CC=C(C)C)c(O)c(CC=C(C)C)c1O` belongs -4.39%. As for `O=C(N/N=C\c1c(O)ccc2ccccc12)c1ccc(Cn2cccn2)o1`, the figure is 39.5% (active).

Source of the values: PubChem BioAssay.
